Activity calls are given as the source filed them. How the source made its calls: active means hit-call score of the fitted dose curve at least 0.9, where 1 is the maximum; inactive means score below 0.9.

Consider 3 compounds from PubChem BioAssay (EPA / NIEHS).

What all share (conditions): mRNA level, 48 h; actives raise or lower the signal
Read-out in assay [1]: Lipoprotein lipase (LPL), LPL (gene 4023)
Briefly: LTEA_HepaRG_LPL: Life Technologies and Expression Analysis (LTEA) Assay for Lipoprotein lipase (LPL) using HepaRG (AID 2283515). The procedure, abridged:
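Differentiated HepaRG cells, plated 48 h, then exposed 48 h in serum-free induction medium to 8 concentrations (top 100 uM, half-log steps) in 0.5% DMSO, duplicate. LPL mRNA measured by qRT-PCR, normalized to ACTB, GAPDH and POLR2A.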

Read-out in assay [2]: MicroRNA 122 (MIR122), gene 406906
Briefly: LTEA_HepaRG_MIR122: Life Technologies and Expression Analysis (LTEA) Assay for MicroRNA 122 (MIR122) using HepaRG (AID 2283516). Further: the transcript read is the microRNA miR-122. The procedure, abridged:
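Differentiated human HepaRG cells in serum-free induction medium exposed 48 h to 8 half-log concentrations from 100 uM in 0.5% DMSO, duplicate. MIR122 quantified by Fluidigm TaqMan qRT-PCR, normalised to ACTB, GAPDH, POLR2A; fold change fitted bidirectionally versus DMSO.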

Read-out in assay [3]: matrix metalloproteinase-10 (MMP10), MMP10 (gene 4319)
Briefly: LTEA_HepaRG_MMP10: Life Technologies and Expression Analysis (LTEA) Assay for matrix metalloproteinase-10 (MMP10) using HepaRG (AID 2283517). An outline of the steps: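 Differentiated HepaRG cells in serum-free induction medium exposed 48 h in duplicate to 8-point half-log series up to 100 uM in 0.5% DMSO. mRNA quantified by qRT-PCR, normalised to ACTB, GAPDH, POLR2A; bidirectional fit versus DMSO.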

Read-out in another assay: MYC, MYC (gene 4609)
Briefly: LTEA_HepaRG_MYC: Life Technologies and Expression Analysis (LTEA) Assay for MYC using HepaRG (AID 2283518). The procedure, abridged:
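Differentiated human HepaRG cells, plated 48 h then switched to serum-free induction medium, were exposed in duplicate for 48 h to 8-point half-log series up to 100 uM in 0.5% DMSO. MYC mRNA measured by qRT-PCR, normalized to ACTB/GAPDH/POLR2A.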

Read-out in assay [4]: matrix metalloproteinase-3 (MMP3), MMP3 (gene 4314)
Briefly: LTEA_HepaRG_MMP3: Life Technologies and Expression Analysis (LTEA) Assay for matrix metalloproteinase-3 (MMP3) using HepaRG (AID 2283519). The procedure, abridged:
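HepaRG cells (~100,000/well) in serum-free induction medium were dosed in duplicate for 48 h with an 8-point half-log series from 100 uM, 0.5% DMSO. MMP3 mRNA was quantified by Fluidigm TaqMan qRT-PCR, normalized to three housekeeping genes.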

Read-out in assay [5]: Paternally Expressed 10 (PEG10), PEG10 (gene 23089)
Briefly: LTEA_HepaRG_PEG10: Life Technologies and Expression Analysis (LTEA) Assay for Paternally Expressed 10 (PEG10) using HepaRG (AID 2283520). An outline of the steps:
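Differentiated HepaRG cells exposed 48 h in serum-free induction medium to eight half-log concentrations topping at 100 uM, 0.5% DMSO, in duplicate. PEG10 mRNA quantified by TaqMan qRT-PCR, normalized to ACTB, GAPDH and POLR2A; bidirectional fit versus DMSO.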

Read-out in assay [6]: Nuclear factor NF-kappa-B p105 subunit (Homo sapiens) (UniProt P19838)
Briefly: LTEA_HepaRG_NFKB1: Life Technologies and Expression Analysis (LTEA) Assay for Nuclear Factor Kappa B Subunit 1 (NFKB1) using HepaRG (AID 2283521).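 On outcome: TaqMan qRT-PCR transcript normalised to ACTB GAPDH and POLR2A housekeeping genes.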 The procedure, abridged: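 Differentiated human HepaRG cells in serum-free induction medium with 0.5% DMSO were exposed for 48 h to eight half-log concentrations, top 100 uM, in duplicate. NFKB1 mRNA measured by Fluidigm TaqMan qRT-PCR, normalised to ACTB, GAPDH and POLR2A; bidirectional fit versus DMSO.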

Read-out in assay [7]: Protein phosphatase 2A (PPP2R4), PTPA (gene 5524)
Briefly: LTEA_HepaRG_PPP2R4: Life Technologies and Expression Analysis (LTEA) Assay for Protein phosphatase 2A (PPP2R4) using HepaRG (AID 2283522). The procedure, abridged: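 Differentiated human HepaRG cells in serum-free induction medium were exposed 48 h to 8 concentrations (top 100 µM, half-log steps, duplicate) in 0.5% DMSO. PPP2R4 mRNA was measured by TaqMan qRT-PCR, normalised to ACTB, GAPDH and POLR2A, and fitted bidirectionally versus DMSO.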

Read-out in assay [8]: Phosphatase and tensin (PTEN), PTEN (gene 5728)
Briefly: LTEA_HepaRG_PTEN: Life Technologies and Expression Analysis (LTEA) Assay for Phosphatase and tensin (PTEN) using HepaRG (AID 2283523). An outline of the steps: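 HepaRG cells, 48 h after plating, exposed in duplicate for 48 h in serum-free induction medium to 8 half-log concentrations up to 100 uM (0.5% DMSO). PTEN mRNA by qRT-PCR, normalized to ACTB, GAPDH, POLR2A; bidirectional fit versus DMSO.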

Read-out in assay [9]: solute carrier (SLC22A1), SLC22A1 (gene 6580)
Briefly: LTEA_HepaRG_SLC22A1: Life Technologies and Expression Analysis (LTEA) Assay for solute carrier (SLC22A1) using HepaRG (AID 2283524). The procedure, abridged:
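Differentiated human HepaRG cells in serum-free induction medium, exposed 48 h in duplicate to 8-point half-log series from 100 µM top in 0.5% DMSO. SLC22A1 mRNA by TaqMan qRT-PCR normalized to ACTB, GAPDH, POLR2A; bidirectional fit versus DMSO.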

Read-out in assay [10]: Pyruvate Dehydrogenase Kinase 4 (PDK4), PDK4 (gene 5166)
Briefly: LTEA_HepaRG_PDK4: Life Technologies and Expression Analysis (LTEA) Assay for Pyruvate Dehydrogenase Kinase 4 (PDK4) using HepaRG (AID 2283525). The procedure, abridged:
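HepaRG cells plated 48 h, then switched to serum-free induction medium and exposed in duplicate for 48 h to 8 half-log concentrations from 100 uM in 0.5% DMSO. PDK4 mRNA measured by qRT-PCR, normalized to ACTB, GAPDH and POLR2A; bidirectional fit versus DMSO.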

Read-out in assay [11]: NAD(P)H dehydrogenase [quinone] 1 (NQO1), NQO1 (gene 1728)
Briefly: LTEA_HepaRG_NQO1: Life Technologies and Expression Analysis (LTEA) Assay for NAD(P)H dehydrogenase [quinone] 1 (NQO1) using HepaRG (AID 2283526). An outline of the steps:
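Differentiated human HepaRG cells in serum-free induction medium, dosed in duplicate for 48 h at 8 half-log concentrations up to 100 uM in 0.5% DMSO. NQO1 mRNA by qRT-PCR normalized to ACTB, GAPDH, POLR2A; bidirectional fit versus DMSO baseline.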

Read-out in assay [12]: Nuclear factor erythroid 2-related factor 2 (Homo sapiens) (UniProt Q16236)
Briefly: LTEA_HepaRG_NFE2L2: Life Technologies and Expression Analysis (LTEA) Assay for Nuclear factor erythroid 2-related factor 2 (NFE2L2) Transcription Factor using HepaRG (AID 2283527).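 On outcome: TaqMan qRT-PCR transcript level normalised to ACTB GAPDH and POLR2A housekeeping genes.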 An outline of the steps: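 Differentiated human HepaRG cells, serum-free induction medium, exposed 48 h in duplicate to eight half-log concentrations up to 100 uM in 0.5% DMSO. NFE2L2 mRNA by Fluidigm TaqMan qRT-PCR, normalised to ACTB, GAPDH, POLR2A; bidirectional change versus DMSO.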

Read-out in assay [13]: succinate dehydrogenase complex iron sulfur subunit B (SDHB), SDHB (gene 6390)
Briefly: LTEA_HepaRG_SDHB: Life Technologies and Expression Analysis (LTEA) Assay for succinate dehydrogenase complex iron sulfur subunit B (SDHB) using HepaRG (AID 2283528). The procedure, abridged:
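HepaRG cells (~100,000/well, plated 48 h) exposed in duplicate for 48 h in serum-free induction medium to 8-point half-log series from 100 uM in 0.5% DMSO; mRNA by qRT-PCR normalised to ACTB, GAPDH, POLR2A; bidirectional fit versus DMSO.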

Read-out in assay [14]: Signal transducer and activator of transcription 3 (Homo sapiens) (UniProt P40763)
Briefly: LTEA_HepaRG_STAT3: Life Technologies and Expression Analysis (LTEA) Assay for Signal transducer and activator of transcription (STAT3) using HepaRG (AID 2283529). The procedure, abridged: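 Differentiated HepaRG cells, serum-free induction medium, dosed 48 h in duplicate, 8 half-log concentrations from 100 uM in 0.5% DMSO. STAT3 mRNA by qRT-PCR, normalised to ACTB, GAPDH, POLR2A; bidirectional fit versus DMSO.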

Read-out in assay [15]: solute carrier (SLCO1B1), SLCO1B1 (gene 10599)
Briefly: LTEA_HepaRG_SLCO1B1: Life Technologies and Expression Analysis (LTEA) Assay for solute carrier (SLCO1B1) using HepaRG (AID 2283530). The procedure, abridged: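 Differentiated human HepaRG cells, plated 48 h, switched to serum-free induction medium and exposed in duplicate for 48 h to 8 half-log concentrations (top 100 uM) in 0.5% DMSO. SLCO1B1 mRNA by TaqMan qRT-PCR, normalized to ACTB/GAPDH/POLR2A.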

Read-out in assay [16]: sulfotransferase 2A1 (SULT2A1), SULT2A1 (gene 6822)
Briefly: LTEA_HepaRG_SULT2A1: Life Technologies and Expression Analysis (LTEA) Assay for sulfotransferase 2A1 (SULT2A1) using HepaRG (AID 2283531). An outline of the steps: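 Differentiated human HepaRG cells in serum-free induction medium were exposed for 48 h to eight half-log concentrations (top 100 uM, 0.5% DMSO). SULT2A1 mRNA was measured by qRT-PCR, normalized to ACTB, GAPDH and POLR2A, and fitted bidirectionally against DMSO.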

Read-out in assay [17]: Transforming Growth Factor (TGFA), TGFA (gene 7039)
Briefly: LTEA_HepaRG_TGFA: Life Technologies and Expression Analysis (LTEA) Assay for Transforming Growth Factor (TGFA) using HepaRG (AID 2283532). The procedure, abridged:
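Differentiated HepaRG cells exposed 48 hours in serum-free induction medium, 0.5% DMSO vehicle, 8-point half-log series from 100 uM, in duplicate. TGFA mRNA by TaqMan qRT-PCR, normalised to ACTB, GAPDH, POLR2A; bidirectional fit versus DMSO.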

Read-out in assay [18]: Transforming Growth Factor (TGFB1), TGFB1 (gene 7040)
Briefly: LTEA_HepaRG_TGFB1: Life Technologies and Expression Analysis (LTEA) Assay for Transforming Growth Factor (TGFB1) Transporter using HepaRG (AID 2283533). An outline of the steps: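 Differentiated human HepaRG cells in serum-free induction medium were exposed in duplicate for 48 h to eight concentrations (top 100 uM, half-log steps, 0.5% DMSO). TGFB1 mRNA was quantified by qRT-PCR, normalized to ACTB, GAPDH, POLR2A, and fitted bidirectionally against DMSO.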

Read-out in the next assay: TIMP1, TIMP1 (gene 7076)
Briefly: LTEA_HepaRG_TIMP1: Life Technologies and Expression Analysis (LTEA) Assay for TIMP1 using HepaRG (AID 2283534).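 On outcome: TaqMan qRT-PCR signal normalized to ACTB GAPDH and POLR2A housekeeping genes.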 The procedure, abridged:
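Differentiated human HepaRG cells in serum-free induction medium were exposed 48 h to chemicals (8 half-log concentrations, top 100 uM, 0.5% DMSO). TIMP1 mRNA was quantified by TaqMan qRT-PCR, normalized to ACTB/GAPDH/POLR2A; bidirectional fit versus DMSO.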

Sequence of Nuclear factor erythroid 2-related factor 2 (Homo sapiens) (Q16236 whole entry, looked up): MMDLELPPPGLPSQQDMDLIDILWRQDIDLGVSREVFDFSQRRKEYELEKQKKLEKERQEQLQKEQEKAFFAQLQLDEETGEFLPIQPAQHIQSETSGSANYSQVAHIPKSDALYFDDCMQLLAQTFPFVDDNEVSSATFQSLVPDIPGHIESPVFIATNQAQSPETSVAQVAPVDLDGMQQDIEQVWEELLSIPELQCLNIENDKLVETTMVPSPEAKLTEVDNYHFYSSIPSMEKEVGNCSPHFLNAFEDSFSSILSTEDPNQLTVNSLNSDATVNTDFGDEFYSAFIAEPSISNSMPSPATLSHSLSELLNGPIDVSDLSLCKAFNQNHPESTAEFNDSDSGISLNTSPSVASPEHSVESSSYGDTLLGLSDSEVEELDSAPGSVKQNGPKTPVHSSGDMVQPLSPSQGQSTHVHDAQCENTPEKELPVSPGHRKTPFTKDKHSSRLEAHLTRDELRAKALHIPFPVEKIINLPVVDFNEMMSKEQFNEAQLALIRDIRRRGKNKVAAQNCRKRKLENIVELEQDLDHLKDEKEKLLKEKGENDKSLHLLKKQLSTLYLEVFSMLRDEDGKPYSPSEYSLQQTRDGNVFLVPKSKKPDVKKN
Sequence of Signal transducer and activator of transcription 3 (Homo sapiens) (P40763 whole entry, looked up): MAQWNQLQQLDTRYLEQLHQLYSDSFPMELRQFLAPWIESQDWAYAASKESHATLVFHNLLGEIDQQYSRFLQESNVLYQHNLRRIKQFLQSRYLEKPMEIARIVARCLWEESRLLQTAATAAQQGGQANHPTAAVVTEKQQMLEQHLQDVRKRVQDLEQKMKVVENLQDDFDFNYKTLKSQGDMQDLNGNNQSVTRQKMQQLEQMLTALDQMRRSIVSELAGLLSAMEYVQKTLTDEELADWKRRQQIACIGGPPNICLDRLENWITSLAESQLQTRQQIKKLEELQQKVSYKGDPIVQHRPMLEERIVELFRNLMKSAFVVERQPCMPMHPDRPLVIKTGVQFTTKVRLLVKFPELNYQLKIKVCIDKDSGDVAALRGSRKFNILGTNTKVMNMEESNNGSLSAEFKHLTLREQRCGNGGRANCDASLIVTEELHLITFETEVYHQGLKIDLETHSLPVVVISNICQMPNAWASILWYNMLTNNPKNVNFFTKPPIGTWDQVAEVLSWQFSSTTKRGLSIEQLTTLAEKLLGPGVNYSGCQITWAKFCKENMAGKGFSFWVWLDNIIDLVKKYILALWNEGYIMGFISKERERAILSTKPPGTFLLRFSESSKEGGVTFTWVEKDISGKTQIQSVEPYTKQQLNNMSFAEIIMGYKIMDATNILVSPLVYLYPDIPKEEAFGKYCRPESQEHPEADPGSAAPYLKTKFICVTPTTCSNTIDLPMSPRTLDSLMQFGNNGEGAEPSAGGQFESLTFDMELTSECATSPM
Sequence of Nuclear factor NF-kappa-B p105 subunit (Homo sapiens) (P19838 whole entry, looked up): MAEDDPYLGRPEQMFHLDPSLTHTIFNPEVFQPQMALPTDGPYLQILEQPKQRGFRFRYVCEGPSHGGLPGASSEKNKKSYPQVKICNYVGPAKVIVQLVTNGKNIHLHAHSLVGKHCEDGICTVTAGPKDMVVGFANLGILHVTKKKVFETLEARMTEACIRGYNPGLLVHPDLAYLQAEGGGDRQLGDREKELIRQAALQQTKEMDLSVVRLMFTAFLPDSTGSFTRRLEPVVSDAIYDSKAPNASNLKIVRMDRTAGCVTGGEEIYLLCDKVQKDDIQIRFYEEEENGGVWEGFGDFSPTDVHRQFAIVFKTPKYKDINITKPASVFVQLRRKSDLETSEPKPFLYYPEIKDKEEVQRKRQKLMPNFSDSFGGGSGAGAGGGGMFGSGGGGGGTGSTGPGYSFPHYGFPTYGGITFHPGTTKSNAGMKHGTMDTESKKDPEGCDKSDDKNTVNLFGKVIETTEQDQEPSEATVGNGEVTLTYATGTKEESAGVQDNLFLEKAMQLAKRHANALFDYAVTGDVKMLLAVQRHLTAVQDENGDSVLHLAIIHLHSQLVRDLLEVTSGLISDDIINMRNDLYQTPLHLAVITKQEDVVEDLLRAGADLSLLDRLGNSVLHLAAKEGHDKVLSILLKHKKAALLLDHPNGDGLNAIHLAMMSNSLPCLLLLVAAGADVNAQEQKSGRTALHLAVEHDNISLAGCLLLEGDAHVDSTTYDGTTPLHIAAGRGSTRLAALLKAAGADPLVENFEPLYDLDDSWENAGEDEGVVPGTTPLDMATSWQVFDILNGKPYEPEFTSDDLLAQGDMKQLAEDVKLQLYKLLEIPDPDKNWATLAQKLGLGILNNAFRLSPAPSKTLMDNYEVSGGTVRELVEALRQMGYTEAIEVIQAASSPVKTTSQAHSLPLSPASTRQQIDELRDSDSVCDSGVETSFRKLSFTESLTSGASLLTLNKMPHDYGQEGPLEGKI

A word on the AC50: it is the midpoint of the concentration-response curve, whichever way the signal moves. In the case of `O=C(Nc1ccccc1)Nc1ccnc(Cl)c1`, the AC50 in assay [1] was 81.8 µM (active); in assay [5], 31.8 µM (active); in [6], 39.2 µM (active); in [7] it was 77.7 µM (active); in assay [8], 75.2 µM (active); in [9], 68 µM (active). Also, the AC50 in assay [11] is 82.6 µM (active); in assay [12] it was 82.3 µM (active); in assay [13], 94 µM (active); in assay [14], 42.6 µM (active); in [15], 82.1 µM (active); in [16], 81.5 µM (active). Besides, the AC50 in assay [17] was 76.1 µM (active); in assay [18], 80 µM (active); with TIMP1, TIMP1 (gene 7076), 74.9 µM (active). In addition, the outcome was “inactive” in [2]; “inactive” in [3]; “inactive” in the assay with MYC, MYC (gene 4609); “inactive” in assay [4]; “inactive” in assay [10].
In the case of `C#CCOS(=O)OC1CCCCC1Oc1ccc(C(C)(C)C)cc1` (stereo not given), the concentration at half-maximal activity (AC50) in [1] was 28.7 µM (active); in [2] it was 28.2 µM (active); in assay [3], 22.5 µM (active); with MYC, MYC (gene 4609) it was 22.8 µM (active); in assay [5] it was 24.2 µM (active); in assay [7], 29.8 µM (active). Also, the concentration at half-maximal activity (AC50) is 30.7 µM (active) in assay [8]; 20.7 µM (active) in [9]; 50 µM (active) in [10]; 22.9 µM (active) in assay [11]; 30.5 µM (active) in [13]; 36.3 µM (active) in [14]. Moreover, the AC50 was 29.2 µM (active) in assay [15]; 27.3 µM (active) in assay [16]; 22.2 µM (active) in [17]; 50 µM (active) in assay [18]; 26.5 µM (active) in the assay with TIMP1, TIMP1 (gene 7076). Further, the result in [4], in [6] and in [12] was inactive.
Take `CON(C)C(=O)Nc1ccc(Cl)c(Cl)c1`: the AC50 in [1] was 12.5 µM (active); with MYC, MYC (gene 4609), 78.6 µM (active); in [5], 65.3 µM (active); in assay [9] it was 50 µM (active); in assay [12] it was 86.9 µM (active). The outcome in assay [2], in [3], in assay [4], in assay [6], in assay [7] and in [8] was inactive. The call in assay [10], in assay [11], in [13], in assay [14], in assay [15] and in [16] was inactive. Moreover, the outcome in assay [17] is “inactive”; in assay [18], “inactive”; in the assay with TIMP1, TIMP1 (gene 7076), “inactive”.
